# Most compounds without a hit are left out; they make up all but 6.2% or so of the library.
# ATXN viability: viability counter-screen for ATXN expression inhibitors. S2 cells (HEK-293 line with an ATXN2-luciferase reporter) viability, CellTiter-Fluor protease fluorescence, 24 h. Potency, µM (titrated, usually from 56.7 µM), most hits filed as cytotoxic. actives 0.49% (n = 400,000). AID 651635; further: nearly all actives have a fitted effect of over 40% in size
# ATXN2 expr inh: ATXN2 expression inhibition; HEK-293 ATXN2-luciferase reporter, luminescence, 24 h; Potency, µM (top dose mostly 57 µM), for inactives: at the highest dose activity change, negative = inhibition, usual class: inhibitors; actives 0.72% (n = 360,000); further: on the % scale 0 is the no-effect control and ±100 the full control effect; nearly all actives have a fitted effect of over 55% in size
#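 qHTS (up to 57 uM final) was run with 24 h compound exposure of reporter cells at 37 °C. Each well was multiplexed: SteadyGlo luminescence measured ATXN2-luciferase expression after a fluorogenic Gly-Phe-AFC viability readout (25 uM final).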
# KB-V1 cytotox: kills drug-selected multidrug resistant KB-V1 cells | Potency, µM (top dose mostly 46.1 µM), usual class: cytotoxic | actives 3.4% (n = 400,000) | AID 1347076 | KB-V1 MDR cells viability, CellTiter-Glo, 72 h; further: on the % scale 0 is the no-effect control and ±100 the full control effect; nearly all actives have a fitted effect of over 60% in size
#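 In this primary screen, KB-V1 cells overexpressing P-gp are incubated with library compounds (lowest to highest concentration) for 72 h at 37 degrees C before a luminescent ATP viability read.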
# KB-3-1 tox: KB-3-1 parental cell cytotoxicity. KB-3-1 viability, CellTiter-Glo ATP luminescence, 72 h. Potency, µM (doses to about 46.1 µM), most hits filed as cytotoxic. actives 1.4% (n = 400,000). AID 1347075; further: on the % scale 0 is the no-effect control and ±100 the full control effect; nearly all actives have a fitted effect of over 60% in size
#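 Screening of KB-3-1 cells (DMEM, 10% FBS, phenol-red free) ran from lowest to highest compound concentration; after 72 h at 37 °C viability was read luminescently and curves fitted.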
# HT1080-NT tox: kills 2HG-producing HT-1080-NT fibrosarcoma cells; HT-1080-NT fibrosarcoma viability, CellTiter-Glo ATP luminescence, 48 h; Potency, µM (titrated, usually from 46.1 µM), for the others: top-dose activity, negative = less viability, actives largely listed as cytotoxic; actives 1.6% (n = 360,000); AID 686970;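 further: NT is the 2HG producing partner of a matched IDH1 knockdown line; 0% = DMSO-treated cells and -100% = media-only wells without cells; nearly all actives have a fitted effect of over 55% in size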
#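 750 cells/well, RPMI + 5% FBS; 2 h settle, compound pin-transfer, 48 h at 37 degrees C. CellTiter-Glo 10 min RT, luminescence. Normalized to DMSO and media-only wells.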
# HT1080 IDH1KD tx: toxicity to HT-1080 IDH1 knockdown cells (counter line) | HT-1080 IDH1 knockdown viability, ATP luminescence, 48 h | Potency, µM (series often up to 46.1 µM), inactives show top-dose activity, negative = toxicity, hits mostly cytotoxic | actives 2% (n = 360,000) | AID 686971;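 further: 0% = DMSO wells and -100% = cell-free medium wells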
#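 Assay cells: HT-1080 with IDH1 knockdown, 750 per well, RPMI/5% FBS. Exposure: 48 h at 37 °C following 2 h pre-incubation. Read: CellTiter-Glo luminescence; fitted concentration-response, curve class assigned.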
# * hit, by the source's call; i = inactive; u = inconclusive; x = no result given; ! = not active in a repeat. The call rests on the fitted dose curve; in most records, active means well fitted curve in the direction sought with a large enough effect; inconclusive means small, poorly fitted or top-dose-only effect, or another doubt; inactive means no such curve, though single readings can be large; an effect the other way counts as inactive or inconclusive. Potency means the concentration at half of the fitted maximal effect.
SMILES,ATXN viability,ATXN2 expr inh,KB-V1 cytotox,KB-3-1 tox,HT1080-NT tox,HT1080 IDH1KD tx
COc1ccc(OC(C)C(=O)Nc2ccc([N+](=O)[O-])cc2)cc1 (centres undefined),i,-22.8%,u,i,-18.0%,-22.0%
CC1=C(C(=O)Nc2ccccc2)C(c2ccncc2)n2nc(SCc3ccccc3F)nc2N1 (centres undefined),i,-3.9%,i,i,x,x
COC(=O)c1c(NC(=O)c2nn(C)cc2Cl)sc2c1CCCC2,i,-12.6%,5.8µM*,i,8.2%,6.9%
Cc1ncc2c(c1CNS(=O)(=O)N(C)C)CCN(C(=O)/C=C/c1ccccc1F)C2,i,x,x,x,x,x
CCc1nc2ccc(C(=O)N(C)CC(=O)Nc3ccc(Cl)c(C(F)(F)F)c3)cc2nc1CC,i,-25.4%,i,i,u,20.6µM*
Cc1ccc2[nH]c3c(c2c1)CN(C(=O)CN1c2ccc(F)cc2CCC1C)CC3 (centres undefined),i,u,u,u,u,u
O=C(Cc1ccccc1[N+](=O)[O-])NCC1(c2cccc3c2OCO3)OCCO1,i,-2.8%,18.4µM*,i,14.9%,10.5%
CCCCCCCCCCCC[N+](C)(C)Cc1ccccc1,31.6µM*,25.1µM*,x,x,x,x
Cc1cccc(CN2C[C@H](Sc3ccccn3)C[C@H]2C(=O)Nc2ccc3sc(C)nc3c2)c1,i,x,x,x,x,x
O=C(c1ccc(Cl)cc1)C1CCCN(Cc2cccn2-c2ccccn2)C1 (centres undefined),u,u,i,i,16.4µM*,23.1µM*
CCOc1ccc(Nc2c3ccccc3nc3ccccc23)cc1,u,11.2µM*,u,5.17µM*,16.4µM*,11.6µM*
Cc1noc(C)c1COc1ccc(C(=O)N2CCN(S(=O)(=O)c3ccc(Cl)cc3)CC2)cc1,i,1.5%,i,i,-5.1%,0.3%
O=C1c2ccccc2NC(c2ccc(-c3ccccc3F)o2)N1O (centres undefined),u,u,i,u,x,x
CN1CCN(CCCNC(=O)Cn2c(-c3cccs3)cc3ccccc32)CC1,i,-7.7%,i,i,x,x
CCOc1cc(/C=C/C(=O)Nc2ccc(C(=O)NCCN(CC)CC)cc2)ccc1OCC(C)C,x,x,i,18.4µM*,u,u
O=C(Nc1ccccc1)Nc1ncc(C(F)(F)F)cc1Cl,i,x,i,i,-1.0%,-0.3%
Oc1[nH]c2ccc(Br)cc2c1N=NC(=S)Nc1ccc(F)cc1,u,-30.3%,u,u,u,u
CCc1ccc(CNC(=O)C2CCCN(c3nnc(C)c4c(C)n(-c5ccc(OC)cc5)nc34)C2)cc1 (centres undefined),u,-20.0%,u,i,x,x
CCCCCCN1C[C@@H](n2cc(C3CC3)nn2)[C@H](O)C[C@@H]1c1ccc(C)cc1,20µM*,u,i,i,-27.6%,u
Cc1ccc(S(=O)(=O)N2CCN(C(=O)CN3CCc4ccccc4C3)CC2)cc1,i,-1.6%,4.11µM*,i,-0.6%,-6.3%
O=C(NCCCN1CCN(c2cccc(Cl)c2)CC1)c1cnn(-c2ccc(F)cc2)c1-n1cccc1,u,35.5µM*,u,u,x,x
COc1ccc(CCN2C(=O)CN(C3CCC(C)CC3)C(=O)C2c2ccc(OC(C)C)c(OC)c2)cc1OC (centres undefined),x,x,i,i,x,x
COCCNC(=O)CN1C(=O)c2cccnc2Sc2ccccc21,i,7.5%,i,i,x,x
FC(F)(F)c1cnc(NNC(=S)Nc2ccccc2Cl)c(Cl)c1,i,5.97µM*,u,16.4µM*,u,u
CC(=O)Nc1sc2c(c1-c1nc3ccccc3s1)CNC2,x,21.7µM*,x,x,x,x
COCCNC(=O)C1CCN(Cc2cc3ccccc3n2Cc2ccc(C)cc2)CC1,u,u,i,i,x,x

# Bioassay records deposited in PubChem by National Center for Advancing Translational Sciences (NCATS).
